Records with an inconclusive call do not appear. Activity calls are given as the source filed them. Calls come from the whole dose curve; as a rule, active = well fitted inhibition curve with a large enough effect; inconclusive = small, poorly fitted or top-dose-only effect; inactive = no such curve, though single readings can be large or run the other way.
Potency is the fitted concentration of half-maximal effect.

The nature of the test: qHTS Screen of the MIPE 4.0 Collection Against Ewings Sarcoma (TC71) (AID 1259253). Note: nearly all actives have a fitted effect of over 40% in size. Particulars: TC71 Ewing sarcoma viability, CellTiter-Glo, 48 h; series mostly up to 45.8 µM. The source says:
There is a large unmet medical need for treatments for Ewing sarcoma, a pediatric sarcoma. We sought to identify compounds that inhibited Ewing sarcoma cells in vitro with the goal to then test promising drugs in two drug combinations in vitro to look for synergistic drug combinations. Promising combinations would then proceed to additional validation, including in vivo testing.
Using the NCATS developed oncology compound library called the Mechanism of Interrogation Plate (MIPE), four Ewing sarcoma cell lines were evaluated (TC32, TC71, RDES, EW8). Compounds, in a 12-point titration series, were incubated with cells for 48 hours and the read out was cell viability (CellTiter-Glo from Promega). These initial experiments were used to select appropriate concentrations of each single agent for subsequent two-drug matrix combinations such that the concentrations in the matrices would span both activity and non-activity.
Cells, in the log phase of growth, were seeded in 5 uL of RPMI plus 5% FBS, […] L-glutamine, 100 U/ml penicillin and 100 ug/ml streptomycin into 1536-well solid-bottom white tissue culture treated Greiner Bio One Plates (789173-F) using a MultiDrop Combi (Thermofisher Scientific) dispenser and a small sterile cassette. One column was media alone to be used as a :"no cells" control. The plates were then covered with sterilized stainless steel gasketed lids from Kalypsys. After allowing cells to attach for 4 hours, 23 nL of test compound or control (negative control DMSO and positive control 9.2 uM Bortezomib-final) were added from a 1536-well polypropylene compound source plate to each well using a 1536 head pin tool from Kalypsys. Cells were then incubated for 48 hours at 37C, 95% relative humidity and 5% CO2. After 48 hours, plates were removed from the incubator and 3 uL of CellTiter-Glo (Promega) was added using an Aurora Flying Reagent Dispenser Bioraptor. Plates were incubated at room temperature for 10 minutes prior to reading the luminescence on the Viewlux (PerkinElmer). The relative luciferase units are used to calculate the percent activity using the activity of DMSO in the cells and no cells columns for normalization of no inhibition and full inhibition respectively.
A general note: Quantitative high-throughput screening tests each substance at several concentrations.
As for `CCCCC(C=O)NC(=O)C(CC(C)C)NC(=O)OCc1ccccc1` (stereo not given), the Potency entry is “inactive”.
For the compound `C=CCc1cccc(C=NNC(=O)CN2CCN(Cc3ccccc3)CC2)c1O`, the Potency was 4.69 µM (active).
Take `CN[C@@H](C)[C@H]1[C@H](O)C[C@@]2(C)[C@@H]3CC[C@H]4C(C)(C)[C@@H](NC)CC[C@@]45C[C@@]35CC[C@]12C`: the Potency entry is “inactive”.
To `O=C(O)C1=NC(C(=O)O)CC(C=CN2c3cc(O)c(OC4OC(CO)C(O)C(O)C4O)cc3CC2C(=O)O)=C1` (stereo not given) belongs “inactive”; to `CN[C@@H]1CN(c2ccc3c(=O)c(C(=O)O)cn(-c4nccs4)c3n2)C[C@@H]1OC`, 0.645 µM (active).
On to `Cc1ccc(C(=O)N(CCCN)[C@@H](c2nc3cc(Cl)ccc3c(=O)n2Cc2ccccc2)C(C)C)cc1`, for which the Potency is 0.0019 µM (active).
Turning to `CN(C)CCN(C)C(=O)c1ccc(NC(=O)Nc2ccc(-c3nc(N4CCOCC4)c4ccn(CC(F)(F)F)c4n3)cc2)cc1`, the Potency was 0.0743 µM (active).
Then `O=c1[nH]c(=O)n([C@H]2C[C@@H](O)[C@@H](CO)O2)cc1C(F)(F)F`, with 1.87 µM (active).
Regarding `CCCCCCCCCCCCCCCC(=O)O[C@H]1[C@@H](O)[C@@H](O)[C@@H]([C@H](NC(=O)[C@@H]2C[C@@H](CCC)CN2C)[C@H](C)Cl)O[C@@H]1SC`, the Potency was 13.2 µM (active).
As to `CC(C)c1c(C(=O)Nc2ccccc2)c(-c2ccccc2)c(-c2ccc(F)cc2)n1CC[C@H](O)C[C@@H](O)CC(=O)O`, the Potency was 14.8 µM (active).
To `COc1cc(F)c(C(C)C)cc1-c1ccc(C(F)(F)F)cc1CN1C(=O)O[C@H](c2cc(C(F)(F)F)cc(C(F)(F)F)c2)[C@@H]1C` belongs 16.6 µM (active); to `CCOc1ccccc1N=Nc1c(C)[nH]n(-c2nc(-c3ccccc3)cs2)c1=O`, 20.9 µM (active).
For `OC[C@H]1O[C@@H](O[C@H]2[C@@H](O)[C@@](O)(CO)O[C@@H]2CO)[C@H](O)[C@@H](O)[C@@H]1O`, the Potency entry was “inactive”.
In the case of `COc1ccc2nc3cc(Cl)ccc3c(Nc3cc(CN4CCCC4)c(O)c(CN4CCCC4)c3)c2n1`, the Potency is 14.8 µM (active).
To `O=C(CCCN1CCN(c2ccc(F)cc2)CC1)NC1c2ccccc2CSc2ccccc21` (stereo not given) belongs 16.6 µM (active); to `N#CC1(c2cccc(C(=O)Nc3cc(Oc4ccc5nc(NC(=O)C6CC6)sc5n4)ccc3F)c2Cl)CC1`, 16.6 µM (active); to `NCC1CCC(C(=O)O)CC1` (stereo not given), 9.35 µM (active).
Then `CCc1cc(-c2n[nH]c(C)c2-c2ccc3c(c2)OCCO3)c(O)cc1O`, with 8.33 µM (active); and `CC(=O)N1CCN(c2ccc(OCc3nn(C)c(C)c3-c3cccc4c(CCCOc5cc(C)c(Cl)c(C)c5)c(C(=O)O)n(Cc5cccnc5)c34)cc2)CC1`, with 20.9 µM (active).
Regarding `Nc1ccn([C@@H]2O[C@H](CO)[C@@H](O)[C@H]2O)c(=O)n1`, the Potency is 0.0332 µM (active).
On to `O=C(c1ccc(C=Cc2n[nH]c3ccccc23)cc1)N1CCNCC1`, for which the Potency is 1.66 µM (active).
To `C[C@@H]1[C@H](O)[C@@H](C)C=CC=CC=CC=CC=CC=CC=C[C@H](O[C@@H]2O[C@H](C)[C@H](O)[C@H](N)[C@@H]2O)C[C@@H]2O[C@](O)(C[C@@H](O)C[C@@H](O)[C@H](O)CC[C@@H](O)C[C@@H](O)CC(=O)O[C@H]1C)C[C@H](O)[C@@H]2C(=O)O` belongs 0.372 µM (active); to `Cc1ccc2c(c1)C(=O)[C@]1(O)CCN(c3ccccc3)C1=N2`, 18.7 µM (active).
To `Cc1cc(NC(=O)Nc2ccc(N(C)C)cc2)c2cc(F)cc(F)c2n1` belongs “inactive”; to `OC1CCC(Nc2ncc3nc(Nc4c(F)cc(F)cc4F)n([C@@H]4CCOC4)c3n2)CC1` (stereo not given in full), 10.5 µM (active).
Then `Oc1cc(O)cc(C=Cc2ccc(O)c(O)c2)c1`, with 18.7 µM (active); and `C#C[C@]1(O)CC[C@H]2[C@H]3CCc4cc(OC)ccc4[C@H]3CC[C@@]21C`, with 29.6 µM (active).
Consider `Cc1nc(NC(=O)N2CCC[C@@H]2C(N)=O)sc1-c1csc(C(C)(C)C)n1`, for which the Potency was 6.62 µM (active).
In the case of `CCNC(=O)c1noc(-c2cc(C(C)C)c(O)cc2O)c1-c1ccc(CN2CCOCC2)cc1`, the Potency is 0.118 µM (active).
To `C[C@@H]1[C@H](C)CC[C@]2(C(=O)O)CC[C@]3(C)C(=CC[C@@H]4[C@@]5(C)CC[C@H](O)C(C)(C)[C@H]5CC[C@]43C)[C@@H]12` belongs 1.71 µM (active); to `CN1c2ccccc2C(=O)N2CCc3c([nH]c4ccccc34)C21` (stereo not given), 23.5 µM (active); to `COc1cc2ncnc(Nc3cc(Br)c(O)c(Br)c3)c2cc1OC`, 0.059 µM (active).
As to `CC1(C)CC(=O)c2c(C(F)(F)F)nn(-c3ccc(C(N)=O)c(NC4CCC(O)CC4)c3)c2C1` (stereo not given), the Potency is 0.0935 µM (active).
Regarding `COc1ccc(-c2cc(=O)c3c(O)cc(O[C@@H]4O[C@H](CO[C@@H]5O[C@@H](C)[C@H](O)[C@@H](O)[C@@H]5O)[C@@H](O)[C@H](O)[C@@H]4O)cc3o2)cc1O`, the Potency was 18.7 µM (active).
Then `CNc1nc(-c2ccc3c(N)n[nH]c3c2)cc(N2C[C@@H](C(=O)NC3CCCCC3)CC[C@@H]2C)n1`, with 20.9 µM (active).
`OC[C@H]1O[C@@H](Oc2ccc(O)cc2)[C@H](O)[C@@H](O)[C@H]1O`: the Potency is 18.7 µM (active).
Then `Cc1ccc(C2=Nc3ccc(Cl)cc3OC2)cc1`, with 4.69 µM (active).
To `O=C(Nc1ncc(SCCN2CCCC2)s1)[C@]1(c2ccc(S(=O)(=O)C3CC3)cc2)C[C@@H]1C1CCCCC1` belongs 23.5 µM (active); to `CN1C(=O)C[C@H](C(=O)N[C@@H](Cc2cnc[nH]2)C(=O)N2CCC[C@@H]2C(N)=O)NC1=O`, 20.9 µM (active); to `CN1CCC(COc2cnc(-c3cccc(Cn4nc(-c5cccc(C#N)c5)ccc4=O)c3)nc2)CC1`, 13.2 µM (active).

These data come from PubChem BioAssay (NCATS).
